# Hits are enriched below; roughly 19% of the tested compounds scored in any of these assays.
# IL1B secr inh – inhibitors of inflammasome signaling (IL-1 beta secretion); THP-1 LPS/ATP IL-1B secretion, AlphaLISA, 16 h; hits give low values; activity change, % at 57.5 µM; 360,000 tested, 4.7% active; AID 743279; in the data active means activity change below about -50%; inconclusive means mostly about -30% to -49%
#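 Secreted IL-1B measured by AlphaLISA bead assay after 16 h compound exposure of THP-1 cells; compounds (final up to 57.5 uM) added 1 h before LPS (250 ng/mL) and ATP (1.25 mM) stimulation; lower signal means less secretion.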
# TDP1 block – inhibitors of human tyrosyl-DNA phosphodiesterase TDP1. Q9NUW8. 350,000 tested, 0.28% active. AID 485290. Potency, µM (highest dose often 130 µM), for inactives: at the top dose activity change, negative = inhibition, hits mostly inhibitors. recombinant TDP1, AlphaScreen DNA substrate cleavage; further: potency means the concentration at half of the fitted maximal effect; nearly all actives have a fitted effect of over 40% in size
# Target sequence (Q9NUW8 whole entry, looked up): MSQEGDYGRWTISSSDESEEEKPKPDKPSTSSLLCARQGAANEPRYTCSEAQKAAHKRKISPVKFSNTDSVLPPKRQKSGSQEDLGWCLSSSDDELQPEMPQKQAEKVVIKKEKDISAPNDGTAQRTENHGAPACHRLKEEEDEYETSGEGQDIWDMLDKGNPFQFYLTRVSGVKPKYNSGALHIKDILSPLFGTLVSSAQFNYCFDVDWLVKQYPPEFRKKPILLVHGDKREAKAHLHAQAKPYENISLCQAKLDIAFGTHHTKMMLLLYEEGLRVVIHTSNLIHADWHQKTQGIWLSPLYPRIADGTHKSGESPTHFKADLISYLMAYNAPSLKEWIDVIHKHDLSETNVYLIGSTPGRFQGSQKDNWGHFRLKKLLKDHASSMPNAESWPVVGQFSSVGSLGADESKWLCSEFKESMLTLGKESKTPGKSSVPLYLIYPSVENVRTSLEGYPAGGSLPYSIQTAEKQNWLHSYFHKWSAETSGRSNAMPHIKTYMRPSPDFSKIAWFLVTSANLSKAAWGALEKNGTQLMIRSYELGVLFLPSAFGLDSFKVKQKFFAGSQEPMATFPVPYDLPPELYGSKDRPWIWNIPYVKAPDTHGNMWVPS
#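 Signal: AlphaScreen proximity between streptavidin donor and anti-FITC acceptor beads on intact substrate. Reaction: Tdp1 1 nM, substrate 15 nM final, 5 min RT after 15 min compound preincubation.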
# TDP1 cell CPT – DT40-hTDP1 cell growth loss with CPT | Potency, µM (top dose mostly 46.2 µM), for inactives: top-dose activity change, negative = growth inhibition, hits mostly inhibitors | AID 686979 | 420,000 tested, 12% active | chicken DT40 Tdp1-/-;hTDP1 cells + 20 nM CPT, ATP luminescence, 48 h; further: potency means the concentration at half of the fitted maximal effect; nearly all actives have a fitted effect of over 55% in size
#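 Chicken DT40 Tdp1-/- cells complemented with human TDP1, 400 cells/well, exposed to compounds plus 20 nM camptothecin for at least 48 h at 37 C; viability read as ATP content by CellTiter-Glo luminescence.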
# DT40 TDP1 no CPT – qHTS for Inhibitors of human tyrosyl-DNA phosphodiesterase 1 (TDP1): qHTS in cells in absence of CPT. 420,000 tested, 15% active. DT40 Tdp1-/- hTDP1 cells, no CPT, ATP luminescence, 48 h. Potency, µM (titrated, usually from 46.2 µM), for inactives: top-dose activity change, negative = growth inhibition, usual class: inhibitors; further: potency means the concentration at half of the fitted maximal effect; nearly all actives have a fitted effect of over 55% in size
#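 No-CPT arm: Tdp1-/-;hTDP1 DT40 cells (400/well) plus compounds, incubated ≥48 hr at 37 °C. Readout CellTiter-Glo luminescence.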
# ELG1 repair inh – ELG1-dependent DNA repair inhibition. HEK293T ELG1-luciferase reporter, luminescence, 16 h; DNA damage induced by 5-fluorouridine. Potency, µM (titrated, usually from 46.1 µM), inactives show at the top dose activity change, negative = inhibition, hits mostly inhibitors. 330,000 tested, 2.3% active. AID 504467; further: potency means the concentration at half of the fitted maximal effect; nearly all actives have a fitted effect of over 55% in size
#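 In this reporter screen, reduction of luminescence relative to DMSO vehicle indicated activity. Compounds and 5-fluorouridine were added together to 2,000 cells per well, incubated for 16 hr at 37 °C, then developed with ONE-Glo.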
# Giardia kill – kills Giardia lamblia. Giardia lamblia trophozoite viability. activity change, % at 7.66 µM, hits read low. 340,000 tested, 0.15% active; in the data active means activity change below about -80%; inconclusive means between about -30% and that limit;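 further: parasites exposed to compound for two days anaerobically before the ATP read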
#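 Compounds were tested on trophozoites seeded at 100 cells/well and held 48 hrs at 37 deg C anaerobically. An ATP-based luminescent kit measured the remaining live cells.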
# * hit, by the source's call; ? = inconclusive; · = not tested or not shown; [ ] = dose if it differs, or a comment. Unless noted, the call rests on the fitted dose curve; in most records, active means well fitted curve in the direction sought with a large enough effect; inconclusive means small, poorly fitted or top-dose-only effect, or another doubt; inactive means no such curve, though single readings can be large; an effect the other way counts as inactive or inconclusive. On the % scale 0 is the no-effect control and ±100 the full control effect.
SMILES,IL1B secr inh,TDP1 block,TDP1 cell CPT,DT40 TDP1 no CPT,ELG1 repair inh,Giardia kill
CCC1(c2ccccc2)NC(=O)N(Cc2cccc([N+](=O)[O-])c2)C1=O (configuration not stated),13,·,?,-12%,?,-17
CC1(c2nnnn2-c2ccc3c(c2)OCCO3)CCC(=O)N1CCc1c[nH]c2ccccc12 (configuration not stated),11,·,?,?,·,·
CCCCn1c(=O)[nH]c(=O)c2c1nc(-c1ccncc1)n2CCOC,35,2%,0%,-9%,-16%,-7
CCc1ccccc1N(C)C,·,·,-26%,-27%,·,·
C[C@H](N=C(NC#N)Nc1ccncc1)C(C)(C)C,·,9%[56.1 µM],-26%,?,·,·
CC(=O)Nc1ccc(NS(=O)(=O)c2ccc3[nH]c4c(c3c2)CCCCC4)cc1,·,5%,·,·,·,·
COc1cccc(-c2cnc(C(O)c3ccc(SC)cc3)[nH]2)c1 (configuration not stated),15,·,?,16µM*,·,·
COc1cnc(-c2ccccn2)nc1Oc1ccc(Cl)cc1,-25,10%,1.6µM*,1.5µM*,?,-3
CC(=O)N1c2ccccc2[C@@H](C)[C@@H]1C,26,2%,-13%,-10%,?,9
CN=c1scc(-c2ccccc2F)n1/N=C/c1ccc[nH]1,?,5%,-11%,?,?,?
COc1ccc(NC(=O)c2cccs2)cc1NC(=O)c1ccco1,?,3%,?,?,-15%,-3
Cc1ccc(NC(=O)c2cc(S(=O)(=O)N3CCCCC3)c[nH]2)cc1C,-6,·,-13%,?,5%,9
COc1cc2c(cc1NC(=O)CSc1nc3ccc(C)cc3[nH]1)oc1ccccc12,·,8%,·,·,-5%,·
COc1ccc(CCNc2nc3ccccc3n3cnnc23)cc1OC,-4,·,-26%,?,?,7
O=Cc1ccc(OC(=O)CCCCC(=O)Oc2ccc(C=O)cc2)cc1,-2,·,0%,14%,9%,2
OCCCn1c(-c2ccc(F)cc2)csc1=Nc1ccc(F)cc1,·,14%,9.2µM*,15µM*,·,·
Cc1ccc(C)c(OCCn2cc(C(=O)c3ccco3)c3ccccc32)c1,·,-1%,21µM*,13µM*,·,·
CCN(CC)CCN(C(=O)c1ccc(S(=O)(=O)N2CCCC2)cc1)c1nc2cc(C)cc(C)c2s1,?,8%,?,?,-6%,9
COc1ccc(S(=O)(=O)N2CCCCCC2)cc1C(=O)N(C)Cc1ccc(C(C)(C)C)cc1,-72*,2%,?,?,?,-2
COc1cccc(-c2cc(N3CCN(C(=O)c4ccoc4)CC3)n3nc(-c4cccc(Cl)c4)cc3n2)c1,-6,·,15µM*,8.2µM*,·,·
CC1CC(C)CN(c2ccc(C(=O)NCc3ccc4c(c3)OCO4)cc2[N+](=O)[O-])C1 (configuration not stated),?,2%,2%,-2%,-29%,-7
Cc1ccccc1NC1=NC(=S)N(c2ccccc2)C12CCCCC2,0,4%,18µM*,?,-25%,-2
N#CCCn1nc(-c2ccc([N+](=O)[O-])cc2)cc1Nc1ccccc1NC(=O)C(F)(F)F,-25,1%,?,?,18µM*,64
NNC(=O)C(=O)/C=C1\NC2(CCCC2)Cc2ccccc21,-7,6%,0%,-3%,?,5
CC(C)CCN(C(=O)Cc1ccc(Cl)c(Cl)c1)c1c(N)n(Cc2ccccc2)c(=O)[nH]c1=O,?,3%,?,26µM*,-3%,-25
SMILES,IL1B secr inh,TDP1 block,TDP1 cell CPT,DT40 TDP1 no CPT,ELG1 repair inh,Giardia kill
Cc1ccc(-n2[nH]c(C)c(/C=N/NC(=O)c3ccc([N+](=O)[O-])cc3)c2=O)c(C)c1,·,6%,·,·,?,·
C(=Cc1nc2ccccc2o1)c1ccc2c(c1)OCO2,19,·,-12%,?,·,·
O=C(NC(=S)N1CCOCC1)c1cn(-c2ccccc2)nc1-c1ccccc1,-3,1%,?,?,18µM*,-30
Cc1cccc(C(=O)Nc2ccc(C(=O)OCc3cc(=O)n4c(C)csc4n3)cc2)c1,·,-14%,?,16µM*,·,·
COc1cc(Cl)c(C)cc1Nc1nc2ccccc2n2cnnc12,·,2%,-9%,?,·,·
c1nc(SSc2ncc3n[nH]nc3n2)nc2n[nH]nc12,·,·,4%,-21%,·,·
Cc1cccc(N2CCN(C(=O)c3ccccc3SCC(=O)N3CCCC3)CC2)c1C,0,4%[56.1 µM],9.2µM*,13µM*,?,38
COc1cc(-c2cnc3c(NC=O)cc(-c4ccc(C)cc4)cn23)cc(OC)c1OC,112,·,0.16µM*,0.1µM*,·,·
COC(=O)[C@@]1(Cc2ccc(F)cc2)[C@H]2C(CC(=O)C(=O)N3CCCC3)C(=O)C[C@H]2CN1C(=O)c1ccccc1 (some centres not stated),-70*,·,?,?,·,·
CC(=O)c1cccc(NC(=O)CN2C(=O)CCc3cc(S(=O)(=O)N4CCCCC4)ccc32)c1,·,-11%,-24%,-9%,·,·
c1ccc(Cn2c(SCc3nc4ccccc4s3)nnc2-c2ccco2)cc1,-15,4%,15µM*,?,?,-3
Cc1[nH]c2ccccc2c1N=Nc1c(C)n(C)n(-c2ccccc2)c1=O,-6,6%,21µM*,?,13µM*,21
